In PubChem BioAssay (NCATS):
Inconclusive results are not listed. Where a call stands in place of a potency, no number is given. Active and inactive are the calls of the source. Unless noted, calls follow the shape of the dose curve; as a rule, active = well fitted curve in either direction with a large enough effect (not every such curve was filed as active); inconclusive = small, poorly fitted or top-dose-only effect, or another doubt; inactive = flat fitted curve, though single readings scatter.

What was measured:
[1] = AP1 Signaling Pathway (AID 357);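 also: ME-180 reporter cells stimulated with EGF at its EC50 level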
How it was run: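 Beta-lactamase reporter under AP-1 response element, ME-180 background. Stimulus: EC50 EGF. Compound exposure 5 h, 37 °C. Detection: CCF4, 2.5 h RT, 460/530 nm. Values: AC50 from titration.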

[2] = molecular target: Cytochrome P450 1A2 (Homo sapiens) (UniProt P05177); experiment: p450-cyp1a2 (AID 410; calls by dose curve; also: potency is read from the fitted curve at half-maximal effect)
Chain of Cytochrome P450 1A2 (Homo sapiens) (P05177 whole entry, looked up): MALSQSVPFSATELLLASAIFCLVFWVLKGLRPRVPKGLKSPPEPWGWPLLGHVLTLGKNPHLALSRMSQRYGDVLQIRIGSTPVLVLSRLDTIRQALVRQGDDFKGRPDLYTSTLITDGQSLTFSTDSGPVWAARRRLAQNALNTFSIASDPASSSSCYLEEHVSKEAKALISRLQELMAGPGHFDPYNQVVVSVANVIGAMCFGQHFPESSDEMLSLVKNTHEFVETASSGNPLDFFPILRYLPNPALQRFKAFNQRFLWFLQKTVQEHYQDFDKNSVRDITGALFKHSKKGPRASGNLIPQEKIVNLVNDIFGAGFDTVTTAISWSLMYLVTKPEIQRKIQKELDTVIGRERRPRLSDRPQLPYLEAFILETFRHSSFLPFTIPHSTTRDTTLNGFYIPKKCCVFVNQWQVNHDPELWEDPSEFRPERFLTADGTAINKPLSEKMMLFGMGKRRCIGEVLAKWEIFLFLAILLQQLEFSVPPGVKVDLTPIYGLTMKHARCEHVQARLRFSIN
How it was run: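 Inhibition was calculated relative to 57 uM furafylline (full inhibition). The reaction used human CYP1A2 at 20nM with Luciferin-ME at its Km, 100uM, driven by an NADPH-regenerating system for 60 min at room temperature.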

[3] = NFAT Signaling Pathway (AID 444); conditions: Jurkat NFAT-bla M1, carbachol, beta-lactamase ratio, 5 h; at 17.2 µM (top of the series) unless noted;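 also: carbachol stimulus at about its EC50 of 1 µM final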
How it was run: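 Jurkat cells with NFAT-driven β-lactamase reporter and co-expressed M1 receptor, stimulated with carbachol (final 1 uM, ~EC50), compound titration, 5 h at 37 °C. CCF4 loaded 1 h at RT; 460/530 nm ratio gave %activity and AC50.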

[4] = Stat Signaling Pathway (AID 446);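 also: ME-180 cervical cancer cells given 40 pM IL-6 alongside compound; SIE-controlled beta-lactamase reporter measured as 460/530 nm FRET emission ratio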
How it was run: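 Screening format detects activators and inhibitors alike: ME-180 SIE-bla cells stimulated at 40 pM IL-6 for 5 hrs with compound, then dual-emission beta-lactamase read at 405 nm excitation.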

[5] = molecular target: Mitogen-activated protein kinase 10 (Mus musculus) (UniProt Q61831); experiment: JNK3 AlphaScreen Assay (AID 530);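 also: kinase came from lysate of stimulated human HepG2 cells; signal reports phosphorylation of biotinylated GST-cJun 1-79 at Ser73 with 10 µM ATP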
How it was run: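 qHTS format: compounds tested as titrations against IL-1beta/TNF-alpha-activated HepG2 lysate JNK3 with biotin-GST-cJun substrate and 10 uM ATP at room temperature. Loss of anti-phospho-cJun AlphaScreen signal indicates inhibition.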

[6] = qHTS Assay for Lipid Storage Modulators (AID 1519; calls by dose curve); conditions: Drosophila S3 cells, BODIPY lipid droplet/cell ratio, laser cytometry, cells loaded with oleic acid; for activity change, negative = inhibition: at 25.7 µM (top of the series)
How it was run: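 Cells seeded at 5,000 per well were treated with compounds over a concentration series and loaded with oleic acid (400 uM, as added). Lipid droplet fluorescence (488 nm excitation, 500-530 nm channel) was read by laser-scanning cytometry and normalized to 20 uM Triacsin C.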

[7] = molecular target: Ubiquitin carboxyl-terminal hydrolase 1 (Homo sapiens) (UniProt O94782); experiment: Inhibitors of USP1/UAF1: Pilot qHTS (AID 504865; active = well fitted curve in the direction sought with a large enough effect; an effect the other way counts as inactive or inconclusive;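 also: rhodamine fluorescence freed from ubiquitin-rhodamine substrate followed over time; top concentration of the series differs between compounds; nearly all actives have a fitted effect of over 35% in size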)
Chain of Ubiquitin carboxyl-terminal hydrolase 1 (Homo sapiens) (O94782 whole entry, looked up): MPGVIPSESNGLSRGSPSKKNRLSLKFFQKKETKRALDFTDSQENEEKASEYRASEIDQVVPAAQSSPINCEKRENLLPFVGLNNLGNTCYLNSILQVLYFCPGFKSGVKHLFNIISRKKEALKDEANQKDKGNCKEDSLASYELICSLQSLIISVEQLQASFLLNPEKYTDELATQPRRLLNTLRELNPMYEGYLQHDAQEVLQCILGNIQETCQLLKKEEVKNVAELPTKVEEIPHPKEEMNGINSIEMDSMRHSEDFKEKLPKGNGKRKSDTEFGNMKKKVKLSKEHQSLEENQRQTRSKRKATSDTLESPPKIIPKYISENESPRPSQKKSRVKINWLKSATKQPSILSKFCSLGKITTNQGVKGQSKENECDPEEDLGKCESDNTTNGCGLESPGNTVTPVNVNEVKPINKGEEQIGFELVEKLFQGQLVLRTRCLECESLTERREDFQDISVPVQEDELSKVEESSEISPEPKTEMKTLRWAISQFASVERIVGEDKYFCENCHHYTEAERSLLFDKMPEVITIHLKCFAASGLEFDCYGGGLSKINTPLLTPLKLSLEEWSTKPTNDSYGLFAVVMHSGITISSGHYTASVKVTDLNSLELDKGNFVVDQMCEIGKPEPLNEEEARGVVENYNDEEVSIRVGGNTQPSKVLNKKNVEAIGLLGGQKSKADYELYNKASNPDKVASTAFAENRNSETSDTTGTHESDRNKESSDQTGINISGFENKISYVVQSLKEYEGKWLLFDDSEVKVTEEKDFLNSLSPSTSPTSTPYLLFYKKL
How it was run: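 Enzyme-free wells gave the negative control, while test wells held 1nM USP1/UAF1 preincubated with compound for 15 min at room temperature. Ub-Rho at 150nM final started the reaction, and fluorescence at 480/540 nm was recorded kinetically.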

[8] = qHTS profiling for inhibitors of Plasmodium falciparum proliferation (AID 504749; active = well fitted curve in the direction sought with a large enough effect; an effect the other way counts as inactive or inconclusive; also: potency is read from the fitted curve at half-maximal effect; as to all read-outs here: nearly all actives have a fitted effect of over 60% in size); conditions: P. falciparum in erythrocytes, SYBR Green DNA, 72 h; for activity, negative = inhibition: at 12.8 µM (top of the series)
How it was run: (§1)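 Readout was DNA-dye fluorescence from lysed cultures, ex 485/em 535 nm. Parasitized red cells had grown 72 h with compound; data scaled between 0.29 uM artemisinin and DMSO wells and corrected using vehicle-only plates.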

C2A = experiment: as above; conditions: P. falciparum in erythrocytes, SYBR Green DNA, 72 h; series mostly up to 12.8 µM
How it was run: as §1

CP191 = experiment: as above; conditions: P. falciparum in erythrocytes, SYBR Green DNA, 72 h; series mostly up to 12.8 µM
How it was run: as §1

CP217 = experiment: as above; conditions: P. falciparum in erythrocytes, SYBR Green DNA, 72 h; series mostly up to 12.8 µM
How it was run: as §1

CP250 = experiment: as above; conditions: P. falciparum in erythrocytes, SYBR Green DNA, 72 h; series mostly up to 12.8 µM
How it was run: as §1

CP256 = experiment: as above; conditions: P. falciparum in erythrocytes, SYBR Green DNA, 72 h; series mostly up to 12.8 µM
How it was run: as §1

FAB9 = experiment: as above; conditions: P. falciparum in erythrocytes, SYBR Green DNA, 72 h; series mostly up to 12.8 µM
How it was run: as §1

JCK = experiment: as above; conditions: P. falciparum in erythrocytes, SYBR Green DNA, 72 h; series mostly up to 12.8 µM
How it was run: as §1

SC27B = experiment: as above; conditions: P. falciparum in erythrocytes, SYBR Green DNA, 72 h; series mostly up to 12.8 µM
How it was run: as §1

[9] = molecular target: 3',5'-cyclic-AMP phosphodiesterase 4B (Homo sapiens) (UniProt Q07343); experiment: qHTS Assay for Inhibitors of PDE-IV (AID 607; active = well fitted activation curve with a large enough effect in the main read-out, with a control signal flat, not every such curve was filed as active)
Chain of 3',5'-cyclic-AMP phosphodiesterase 4B (Homo sapiens) (Q07343 whole entry, looked up): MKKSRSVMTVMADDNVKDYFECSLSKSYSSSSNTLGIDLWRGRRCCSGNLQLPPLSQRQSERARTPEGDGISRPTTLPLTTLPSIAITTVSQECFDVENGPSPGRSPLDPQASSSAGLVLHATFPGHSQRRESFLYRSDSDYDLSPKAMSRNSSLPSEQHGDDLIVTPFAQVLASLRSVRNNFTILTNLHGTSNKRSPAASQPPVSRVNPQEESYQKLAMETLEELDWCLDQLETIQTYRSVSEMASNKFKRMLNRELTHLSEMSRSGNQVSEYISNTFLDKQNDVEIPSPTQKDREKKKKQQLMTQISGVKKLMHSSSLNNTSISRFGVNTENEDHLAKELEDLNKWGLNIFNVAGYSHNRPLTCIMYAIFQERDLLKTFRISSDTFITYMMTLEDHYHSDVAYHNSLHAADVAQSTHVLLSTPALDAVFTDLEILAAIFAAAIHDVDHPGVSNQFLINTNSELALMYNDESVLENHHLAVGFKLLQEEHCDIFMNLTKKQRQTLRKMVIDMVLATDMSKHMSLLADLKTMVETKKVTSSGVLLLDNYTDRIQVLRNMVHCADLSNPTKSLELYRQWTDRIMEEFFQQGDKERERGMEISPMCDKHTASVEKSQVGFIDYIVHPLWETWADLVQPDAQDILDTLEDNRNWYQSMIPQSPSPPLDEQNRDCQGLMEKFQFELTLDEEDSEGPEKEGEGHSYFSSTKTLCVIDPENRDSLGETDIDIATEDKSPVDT
How it was run: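 The readout is membrane depolarisation from a cAMP-sensing CNG channel, detected with a potential dye at ex 535/em 590. Cells were HEK293-derived (endogenous PDE-IV) at 1000 cells/well, titrated up to 22.9 uM final.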

[10] = molecular target: ATP-dependent 6-phosphofructokinase (Trypanosoma brucei brucei) (UniProt O15648); experiment: qHTS Assay to Find Inhibitors of T. brucei phosphofructokinase: hit validation (AID 492961; active = well fitted curve in the direction sought with a large enough effect; an effect the other way counts as inactive or inconclusive)
Chain of ATP-dependent 6-phosphofructokinase (Trypanosoma brucei brucei) (O15648 whole entry, looked up): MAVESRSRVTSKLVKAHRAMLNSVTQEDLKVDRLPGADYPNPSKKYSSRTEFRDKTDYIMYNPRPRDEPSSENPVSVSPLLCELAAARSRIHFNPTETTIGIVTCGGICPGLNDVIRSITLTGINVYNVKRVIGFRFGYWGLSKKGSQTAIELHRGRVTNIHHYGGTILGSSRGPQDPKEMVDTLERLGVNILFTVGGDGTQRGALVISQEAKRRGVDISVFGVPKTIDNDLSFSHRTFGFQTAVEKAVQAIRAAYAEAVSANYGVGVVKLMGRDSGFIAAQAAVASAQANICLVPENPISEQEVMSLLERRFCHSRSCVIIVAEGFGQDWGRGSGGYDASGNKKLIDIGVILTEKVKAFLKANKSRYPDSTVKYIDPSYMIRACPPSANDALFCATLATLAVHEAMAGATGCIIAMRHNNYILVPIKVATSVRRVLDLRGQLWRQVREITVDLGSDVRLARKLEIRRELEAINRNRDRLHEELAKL
How it was run: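 Luminescence from ADP-Glo reports ADP generated as T. brucei PFK (1.25 nM) phosphorylates 0.5 mM fructose-6-phosphate using 0.1 mM ATP. Reactions ran 45 min at room temperature, pH 8.0.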

[11] = molecular target: Glucocorticoid receptor (Homo sapiens) (UniProt P04150); experiment: GR-GFP Redistribution (AID 450;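 active = compounds whose dose series gives a full or clear partial fitted curve of increased nuclear translocation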; also: potency is read from the fitted curve at half-maximal effect); conditions: U2OS GR-GFP nuclear translocation, laser cytometry, 2 h
Chain of Glucocorticoid receptor (Homo sapiens) (P04150 whole entry, looked up, the tested form may be a part): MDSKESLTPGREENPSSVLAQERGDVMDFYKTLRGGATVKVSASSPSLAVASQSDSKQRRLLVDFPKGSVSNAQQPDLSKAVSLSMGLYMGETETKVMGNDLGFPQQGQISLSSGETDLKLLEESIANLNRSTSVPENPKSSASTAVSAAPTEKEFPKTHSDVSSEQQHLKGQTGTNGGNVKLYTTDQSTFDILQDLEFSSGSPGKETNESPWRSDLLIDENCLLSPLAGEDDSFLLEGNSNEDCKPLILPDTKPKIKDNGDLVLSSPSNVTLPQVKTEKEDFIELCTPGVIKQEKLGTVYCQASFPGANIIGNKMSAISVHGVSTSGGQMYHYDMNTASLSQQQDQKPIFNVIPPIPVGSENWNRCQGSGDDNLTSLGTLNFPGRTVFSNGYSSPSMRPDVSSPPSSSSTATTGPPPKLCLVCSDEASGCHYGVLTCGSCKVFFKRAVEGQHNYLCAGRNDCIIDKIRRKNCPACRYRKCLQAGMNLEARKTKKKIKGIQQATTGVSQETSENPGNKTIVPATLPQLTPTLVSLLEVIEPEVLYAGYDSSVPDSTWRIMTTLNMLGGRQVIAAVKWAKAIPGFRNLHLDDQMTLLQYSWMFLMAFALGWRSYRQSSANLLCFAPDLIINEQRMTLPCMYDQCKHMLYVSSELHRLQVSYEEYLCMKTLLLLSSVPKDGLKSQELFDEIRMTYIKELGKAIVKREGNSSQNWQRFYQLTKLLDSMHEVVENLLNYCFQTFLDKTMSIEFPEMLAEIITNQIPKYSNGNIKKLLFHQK

[12] = molecular target: Glucocorticoid receptor (Homo sapiens) (UniProt P04150); experiment: GR-EFC Redistribution (AID 451; calls by dose curve; also: potency is read from the fitted curve at half-maximal effect); conditions: CHO-K1 GR-EFC translocation, beta-gal luminescence, 2 h
How it was run: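 CHO-K1 cells expressing nuclear EA and GR-ED fragments of b-gal; compounds titrated up to 46 uM final, 2 h at 37 C. GR nuclear translocation read as complemented b-gal luminescence after 1 h RT detection.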

[13] = measured here: cell count channel max response
[14] = measured here: lipid channel max response

Structure (SMILES): NC(=O)c1ccc[n+]([C@@H]2O[C@H](COP(=O)([O-])OP(=O)(O)OC[C@H]3O[C@@H](n4cnc5c(N)ncnc54)[C@@H](O)[C@@H]3O)[C@@H](O)[C@@H]2O)c1
- outcome [1]: inactive
- Potency [2]: inactive
- activity change, negative = inhibition [3]: 1.83% (inactive)
- outcome [4]: inactive
- Potency [5]: inactive
- activity change, negative = inhibition [6]: -1.1% (inactive)
- max response [6, 13]: -9.17%
- max response [6, 14]: -22.7%
- Potency [7]: inactive
- activity, negative = inhibition ([8]; parasite line A): 0.56% (inactive)
- activity, negative = inhibition ([8]; parasite line B): 2.43% (inactive)
- Potency (C2A): inactive
- Potency (CP191): inactive
- Potency (CP217): inactive
- Potency (CP250): inactive
- Potency (CP256): inactive
- Potency (FAB9): inactive
- Potency (JCK): inactive
- Potency (SC27B): inactive

Structure (SMILES): CCC[C@@H]1O[C@@H]2C[C@@H]3[C@H]4CCC5=CC(=O)C=C[C@@]5(C)[C@H]4[C@H](O)C[C@@]3(C)[C@@]2(C(=O)CO)O1
- outcome [1]: inactive
- Potency [2]: inactive
- activity change, negative = inhibition [3]: -1.55% (inactive)
- outcome [4]: inactive
- Potency [5]: inactive
- outcome [9]: inactive
- activity change, negative = inhibition [6]: -3% (inactive)
- max response [6, 13]: 4.44%
- max response [6, 14]: -2.78%
- outcome [10]: inactive
- Potency [7]: inactive
- Potency ([8]; parasite line A): 11.2 µM (active)
- Potency ([8]; parasite line B): 11.2 µM (active)
- Potency (CP191): 11.2 µM (active)
- Potency (CP217): 10 µM (active)
- Potency (CP250): 11.2 µM (active)
- Potency (CP256): 11.2 µM (active)

Structure (SMILES): CCN1CCN(C(=O)N[C@H](C(=O)N[C@@H]2C(=O)N3[C@@H]2SC(C)(C)[C@@H]3C(=O)O)c2ccccc2)C(=O)C1=O
- outcome [1]: inactive
- Potency [2]: inactive
- activity change, negative = inhibition [3]: -2.87% (inactive)
- outcome [4]: inactive
- Potency [5]: inactive
- outcome [9]: inactive
- activity change, negative = inhibition [6]: 0.264% (inactive)
- max response [6, 13]: -7.94%
- max response [6, 14]: -7.68%
- Potency [7]: inactive

Structure (SMILES): C=CCSC[C@@H]1Nc2cc(Cl)c(S(N)(=O)=O)cc2S(=O)(=O)N1
- outcome [1]: inactive
- Potency [2]: inactive
- activity change, negative = inhibition [3]: -2.73% (inactive)
- outcome [4]: inactive
- Potency [11]: > 20.6 µM (inactive)
- Potency [12]: > 20.6 µM (inactive)
- Potency [5]: inactive
- outcome [9]: inactive
- activity change, negative = inhibition [6]: -0.966% (inactive)
- max response [6, 13]: -24.3%
- max response [6, 14]: -22.1%
- Potency [7]: inactive

Structure (SMILES): Nc1c(O)cccc1C(=O)C[C@@H](N)C(=O)O
- outcome [1]: inactive
- Potency [2]: inactive
- activity change, negative = inhibition [3]: -7.19% (inactive)
- outcome [4]: inactive
- Potency [11]: > 20.6 µM (inactive)
- Potency [12]: > 20.6 µM (inactive)
- Potency [5]: inactive
- outcome [9]: inactive
- activity change, negative = inhibition [6]: -1.89% (inactive)
- max response [6, 13]: -4.16%
- max response [6, 14]: -9.91%

Structure (SMILES): Cn1c(-c2ccc3c(c2)OCO3)cc(=O)c2ccccc21
- outcome [1]: inactive
- Potency [2]: 5.01 µM (active)
- activity change, negative = inhibition [3]: -10.6% (inactive)
- outcome [4]: inactive
- Potency [11]: > 20.6 µM (inactive)
- Potency [12]: > 20.6 µM (inactive)
- Potency [5]: inactive
- activity change, negative = inhibition [6]: 2.22% (inactive)
- max response [6, 13]: -4.86%
- max response [6, 14]: -2.71%
- Potency [7]: inactive

Structure (SMILES): C[C@@H]1CCc2cc(F)cc3c(=O)c(C(=O)O)cn1c23
- outcome [1]: inactive
- Potency [2]: 12.6 µM (active)
- activity change, negative = inhibition [3]: 7.91% (inactive)
- outcome [4]: inactive
- Potency [11]: > 20.6 µM (inactive)
- Potency [12]: > 20.6 µM (inactive)
- Potency [5]: inactive
- outcome [9]: inactive
- activity change, negative = inhibition [6]: -0.0799% (inactive)
- max response [6, 13]: -3%
- max response [6, 14]: -1.83%
- Potency [7]: inactive
